Measurements as given in PubChem BioAssay (EPA / NIEHS).
Results filed as inconclusive are left out. Active and inactive are the calls of the source. Rule for the calls: active = hit-call score of the fitted dose curve at least 0.9, where 1 is the maximum; inconclusive = response in the unintended direction; inactive = score below 0.9.

Biological target: Hepatocyte nuclear factor 4-alpha (Homo sapiens) (UniProt P41235)
Assay: ATG_HNF4a_TRANS: Attagene TRANS-FACTORIAL HepG2 Assay for human Hepatocyte Nuclear Factor 4 alpha (HNF4a) (AID 2282982)
Conditions: HepG2 HNF4a transactivation reporter, mRNA readout
Method in brief: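 Using HepG2 liver cells transfected with GAL4-UAS reporter units, chemical-induced mRNA increases were assessed after 24 hours. Fluorescent RT-PCR fragments were separated by capillary electrophoresis and compared with DMSO negative controls.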

Chain of Hepatocyte nuclear factor 4-alpha (Homo sapiens) (P41235 whole entry, looked up): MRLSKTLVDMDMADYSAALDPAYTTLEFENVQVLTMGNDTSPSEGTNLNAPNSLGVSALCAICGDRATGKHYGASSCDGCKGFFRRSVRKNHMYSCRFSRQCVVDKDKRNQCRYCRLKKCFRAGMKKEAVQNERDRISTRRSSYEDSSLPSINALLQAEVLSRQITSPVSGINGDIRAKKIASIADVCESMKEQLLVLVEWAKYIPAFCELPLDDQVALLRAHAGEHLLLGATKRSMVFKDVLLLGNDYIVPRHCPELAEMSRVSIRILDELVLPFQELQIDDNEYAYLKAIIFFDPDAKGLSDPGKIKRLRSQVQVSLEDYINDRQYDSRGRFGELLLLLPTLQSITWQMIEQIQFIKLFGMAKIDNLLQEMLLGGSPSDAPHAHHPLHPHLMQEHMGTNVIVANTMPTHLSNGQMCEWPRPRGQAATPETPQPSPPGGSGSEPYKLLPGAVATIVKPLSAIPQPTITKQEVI

Compound | outcome | AC50
Cc1c(C(=O)c2c[nH]n(C)c2=O)ccc(S(C)(=O)=O)c1C1=NOCC1 | inactive | –
Cc1ccc(C)c(OCCCC(C)(C)C(=O)O)c1 | inactive | –
Clc1cccnc1 | inactive | –
N=C1C=CC(=C(c2ccc(N)cc2)c2ccc(N)cc2)C=C1 | – | 129 µM (active)
O=C(Cl)c1c(Cl)c(Cl)c(C(=O)Cl)c(Cl)c1Cl | inactive | –
CCOC(=O)OC(=O)OCC | inactive | –
C=CC(=O)OCC(C)OCC(C)OCC(C)OC(=O)C=C (stereo not drawn) | inactive | –
CCCCOCCOC(=O)COc1ccc(Cl)cc1Cl | inactive | –
O=C(Oc1ccccc1)c1ccccc1C(=O)Oc1ccccc1 | inactive | –
CC1(C)C(=O)N(CO)C(=O)N1CO | inactive | –
C=C[C@@]1(C)CC(=O)[C@]2(O)[C@@]3(C)[C@@H](O)CCC(C)(C)[C@@H]3[C@H](O)[C@H](OC(C)=O)[C@@]2(C)O1 | inactive | –
CC(=O)OC(C)c1ccccc1 (stereo not drawn) | inactive | –
CCC(C)N (stereo not drawn) | inactive | –
CC1OC(=O)C(C)OC1=O (stereo not drawn) | inactive | –
CC(=O)OC/C=C(/C)CCC=C(C)C | inactive | –
CCCCC1CCC(=O)O1 (stereo not drawn) | inactive | –

Test system: not listed separately
Assay: ATG_M_06_TRANS: Attagene TRANS-FACTORIAL HepG2 Assay for M06 Transcription Factor (Internal Marker) (AID 2282983);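 note: reporter transcript level by RT-PCR then capillary electrophoresis fluorescence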
Conditions: HepG2 Attagene TRANS M06 internal marker reporter
Method in brief: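 Background-control reporter readout: after 24 h chemical exposure of transiently transfected HepG2 (GAL4-UAS reporter units), mRNA quantified by RT-PCR with fluorescent labeling and capillary electrophoresis. Gain-of-signal fitting against DMSO baseline.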

Compound | outcome
CC1=C(O)C(=O)C(C)O1 (stereo not drawn) | inactive
CCCCNS(=O)(=O)c1ccc(C)cc1 | inactive
O=C(Oc1ccccc1)c1ccccc1O | inactive
O=C(O)c1cc(O)c2ccccc2c1O | inactive
Cc1c(C(=O)c2c[nH]n(C)c2=O)ccc(S(C)(=O)=O)c1C1=NOCC1 | inactive
O=C1CCCCCCCCCCC1 | inactive
CCCCCCCCCCCCCc1ccccc1 | inactive
Cc1ccc(C)c(OCCCC(C)(C)C(=O)O)c1 | inactive
CC(C)(CO)C(O)C(=O)NCCCO (stereo not drawn) | inactive
CCCSSCCC | inactive
Clc1cccnc1 | inactive
CC(C)c1ccc2ncccc2c1 | inactive
N=C1C=CC(=C(c2ccc(N)cc2)c2ccc(N)cc2)C=C1 | inactive
CC(CC(C)C)=NO | inactive
O=C(Cl)c1c(Cl)c(Cl)c(C(=O)Cl)c(Cl)c1Cl | inactive
CC(C)(C)N | inactive

Compound | outcome
CCOC(=O)OC(=O)OCC | inactive
COc1ccc(C(=O)c2ccccc2)c(O)c1 | inactive
C=CC(=O)OCC(C)OCC(C)OCC(C)OC(=O)C=C (stereo not drawn) | inactive
CCCCOCCOC(=O)COc1ccc(Cl)cc1Cl | inactive
CC1(C)C(=O)N(CO)C(=O)N1CO | inactive
C=C[C@@]1(C)CC(=O)[C@]2(O)[C@@]3(C)[C@@H](O)CCC(C)(C)[C@@H]3[C@H](O)[C@H](OC(C)=O)[C@@]2(C)O1 | inactive
O=C(OCc1ccccc1)c1ccc(O)cc1 | inactive
CC(=O)OC(C)c1ccccc1 (stereo not drawn) | inactive
CCC(C)N (stereo not drawn) | inactive
CC1OC(=O)C(C)OC1=O (stereo not drawn) | inactive
CCCCC1CCC(=O)O1 (stereo not drawn) | inactive
CC=C(C)C(C)=O | inactive
CC(=O)CCC1=C(C)CCCC1(C)C | inactive
Nc1cccc(N)n1 | inactive
Cc1noc(NS(=O)(=O)c2ccc(N)cc2)c1C | inactive

Test system: not listed separately
Assay: ATG_M_32_TRANS: Attagene TRANS-FACTORIAL HepG2 Assay for M32 Transcription Factor (Internal Marker) (AID 2282984);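 note: transcript level of a background control reporter unit measured by RT-PCR and capillary electrophoresis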
Conditions: HepG2 Attagene TRANS M32 internal marker reporter
Method in brief: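 Fluorescence-detected mRNA induction, HepG2 liver cells, 24 h after dosing. Multiple GAL4-UAS reporter units introduced by transient transfection; background-control endpoint analysed for gain of signal against DMSO.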

Compound | outcome
CC1=C(O)C(=O)C(C)O1 (stereo not drawn) | inactive
O=C1c2ccccc2C(=O)c2cc(S(=O)(=O)O)ccc21 | inactive
O=C(O)c1cc(O)c2ccccc2c1O | inactive
Cc1c(C(=O)c2c[nH]n(C)c2=O)ccc(S(C)(=O)=O)c1C1=NOCC1 | inactive
O=C1CCCCCCCCCCC1 | inactive
CCCCCCCCCCCCCc1ccccc1 | inactive
Cc1ccc(C)c(OCCCC(C)(C)C(=O)O)c1 | inactive
Clc1cccnc1 | inactive
CC1(C)CCC[C@]2(C)[C@H]3CC(=O)O[C@]3(C)CC[C@@H]12 | inactive
N=C1C=CC(=C(c2ccc(N)cc2)c2ccc(N)cc2)C=C1 | inactive
CCOC(=O)OC(=O)OCC | inactive
CCCC1CCCC(=O)O1 (stereo not drawn) | inactive
COc1ccc(C(=O)c2ccccc2)c(O)c1 | inactive
C=CC(=O)OCC(C)OCC(C)OCC(C)OC(=O)C=C (stereo not drawn) | inactive
CCCCOCCOC(=O)COc1ccc(Cl)cc1Cl | inactive
O=C(Oc1ccccc1)c1ccccc1C(=O)Oc1ccccc1 | inactive
C=C[C@@]1(C)CC(=O)[C@]2(O)[C@@]3(C)[C@@H](O)CCC(C)(C)[C@@H]3[C@H](O)[C@H](OC(C)=O)[C@@]2(C)O1 | inactive
CC(=O)OC(C)c1ccccc1 (stereo not drawn) | inactive
CC(=O)OC/C=C(/C)CCC=C(C)C | inactive
CCCCC1CCC(=O)O1 (stereo not drawn) | inactive
Nc1cccc(N)n1 | inactive

Biological target: Nuclear receptor subfamily 4 group A member 2 (Homo sapiens) (UniProt P43354)
Sequence (P43354 whole entry, looked up): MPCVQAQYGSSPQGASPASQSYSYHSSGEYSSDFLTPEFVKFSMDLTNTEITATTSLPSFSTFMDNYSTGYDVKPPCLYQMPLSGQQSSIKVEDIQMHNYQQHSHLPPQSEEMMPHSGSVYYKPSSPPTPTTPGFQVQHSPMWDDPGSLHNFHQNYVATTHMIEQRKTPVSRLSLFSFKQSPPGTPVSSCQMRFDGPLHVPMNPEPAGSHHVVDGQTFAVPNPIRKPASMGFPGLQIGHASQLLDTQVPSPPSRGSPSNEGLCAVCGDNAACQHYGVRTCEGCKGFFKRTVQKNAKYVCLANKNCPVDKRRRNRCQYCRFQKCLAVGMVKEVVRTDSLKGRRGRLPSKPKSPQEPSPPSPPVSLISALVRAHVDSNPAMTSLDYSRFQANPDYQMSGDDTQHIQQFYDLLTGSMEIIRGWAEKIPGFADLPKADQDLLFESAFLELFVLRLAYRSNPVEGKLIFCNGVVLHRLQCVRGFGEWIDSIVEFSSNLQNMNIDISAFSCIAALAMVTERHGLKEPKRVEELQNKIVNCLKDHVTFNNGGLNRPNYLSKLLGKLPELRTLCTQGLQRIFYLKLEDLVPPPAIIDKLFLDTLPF
Assay: ATG_NURR1_TRANS: Attagene TRANS-FACTORIAL HepG2 Assay for human Nuclear Receptor Related Protein 1 (NURR1) (AID 2282985)
Conditions: HepG2 Attagene TRANS reporter, mRNA readout
Method in brief: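 Chimeric NR-Gal4 proteins were expressed in human HepG2 cells bearing GAL4-UAS reporter units, and induced reporter mRNA was quantified 24 h post-dosing by RT-PCR and capillary electrophoresis.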

Compound | outcome | AC50
CC1=C(O)C(=O)C(C)O1 (stereo not drawn) | inactive | –
CCCCNS(=O)(=O)c1ccc(C)cc1 | inactive | –
O=C(Oc1ccccc1)c1ccccc1O | inactive | –
O=C(O)c1cc(O)c2ccccc2c1O | – | 1.1 µM (active)
Cc1c(C(=O)c2c[nH]n(C)c2=O)ccc(S(C)(=O)=O)c1C1=NOCC1 | inactive | –
O=C1CCCCCCCCCCC1 | inactive | –
CC(C)(CO)C(O)C(=O)NCCCO (stereo not drawn) | inactive | –
CCCSSCCC | inactive | –
N=C1C=CC(=C(c2ccc(N)cc2)c2ccc(N)cc2)C=C1 | inactive | –
O=C(Cl)c1c(Cl)c(Cl)c(C(=O)Cl)c(Cl)c1Cl | inactive | –
CC(C)(C)N | inactive | –
CCOC(=O)OC(=O)OCC | inactive | –
COc1ccc(C(=O)c2ccccc2)c(O)c1 | inactive | –
C=C[C@@]1(C)CC(=O)[C@]2(O)[C@@]3(C)[C@@H](O)CCC(C)(C)[C@@H]3[C@H](O)[C@H](OC(C)=O)[C@@]2(C)O1 | inactive | –
CC(=O)OC(C)c1ccccc1 (stereo not drawn) | inactive | –
CC1OC(=O)C(C)OC1=O (stereo not drawn) | inactive | –
CCCCC1CCC(=O)O1 (stereo not drawn) | inactive | –
CC=C(C)C(C)=O | – | 44.7 µM (active)
CC(=O)CCC1=C(C)CCCC1(C)C | inactive | –
Cc1noc(NS(=O)(=O)c2ccc(N)cc2)c1C | inactive | –
